{"source": "PubChem BioAssay (NCATS)", "note": "Records with an inconclusive call do not appear. Values without a mark were called inactive. Calls of active or inactive are those of the source. Unless noted, calls come from the whole dose curve; as a rule, active = well fitted curve in either direction with a large enough effect (not every such curve was filed as active); inconclusive = small, poorly fitted or top-dose-only effect, or another doubt; inactive = flat fitted curve, though single readings scatter."}
{"tested_on": "not listed separately", "experiment": "AP1 Signaling Pathway (AID 357); note: % is set by controls: 0 for no effect and ±100 for the full control effect", "settings": "ME-180 AP-1-bla reporter, EGF-induced, beta-lactamase ratio, 5 h; at 17.2 µM (top of the series) unless noted", "how_it_was_run": "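Read-out was the 460nm/530nm emission ratio (excitation 405nm) after CCF4 loading for 2.5 hours at room temperature. Cells carried an AP-1-driven beta-lactamase reporter, were stimulated with EC50 EGF plus compound for 5 hours, and AC50 values came from titrations.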"}
{"compound": "CCCSP1(=S)NCCCO1", "note": "(stereo not drawn)", "activity change, negative = inhibition": "32.4%"}
{"compound": "CC1(C)NCCN2C(=O)CSC21", "note": "(stereo not drawn)", "activity change, negative = inhibition": "17.6%"}
{"compound": "CCN(CC)c1ccc(N=Cc2c(O)n(-c3ccccc3C)c(=O)[nH]c2=O)cc1", "activity change, negative = inhibition": "-21.6%"}
{"compound": "Cc1ccc(-n2c(O)c(C=NCCN3CCOCC3)c(=O)[nH]c2=O)cc1", "activity change, negative = inhibition": "6.04%"}
{"compound": "Cc1c(N=Cc2c(O)n(CCc3ccccc3)c(=O)[nH]c2=O)c(=O)n(-c2ccccc2)n1C", "activity change, negative = inhibition": "-11.1%"}
{"compound": "CC(=NCCO)c1c(O)n(C)c(=O)n(C)c1=O", "activity change, negative = inhibition": "9.85%"}
{"compound": "CCN(CC)CCCC(C)N=C(c1ccccc1)c1c(O)n(C)c(=O)n(C)c1=O", "note": "(stereo not drawn)", "activity change, negative = inhibition": "-17.7%"}
{"compound": "O=c1c(C=NCCN2CCNCC2)c(O)n(C2CCCCC2)c(=O)n1C1CCCCC1", "activity change, negative = inhibition": "4.2%"}
{"compound": "CC(=O)CC(C)(C)n1c[n+](C)nn1", "activity change, negative = inhibition": "-8.26%"}
{"compound": "COC(=O)C(O)(c1c[nH]c2ccccc12)C(F)(F)F", "note": "(stereo not drawn)", "activity change, negative = inhibition": "-14.1%"}
{"compound": "C[C@@]12CC[C@H]3[C@@H](CCC4=CC(=O)CC[C@]43C)[C@H]1CCC2=O", "activity change, negative = inhibition": "2.25% [at 38 µM]"}
{"compound": "CCCCNC(=O)Nc1ccc(C(O)(C(=O)OC)C(F)(F)F)cc1", "note": "(stereo not drawn)", "activity change, negative = inhibition": "-12.1%"}
{"compound": "CCOC(C(=O)OCC(O)CN(CC)CC)(c1ccccc1)c1ccccc1", "note": "(stereo not drawn)", "activity change, negative = inhibition": "4.62%"}
{"compound": "CCN1C[C@]2(C)CC[C@@H](O)[C@]34[C@@H]5CC6[C@@H](OC)C[C@@](O)([C@H]5[C@@H]6O)[C@@H](C[C@@H]23)[C@H]14", "activity change, negative = inhibition": "5.54% [at 38 µM]"}
{"compound": "CCN(CC)CCN=Cc1c(O)n(CCc2ccccc2)c(=O)[nH]c1=O", "activity change, negative = inhibition": "-7.05%"}
{"compound": "CCCCSP1(=S)NCCCO1", "note": "(stereo not drawn)", "activity change, negative = inhibition": "2.22%"}
{"compound": "CCCc1nc2ccccc2c(=O)n1-c1ccccc1OC", "activity change, negative = inhibition": "-13.4%"}
{"compound": "C=CCN1C[C@@H](C)N([C@H](c2ccc(C(=O)N(CC)CC)cc2)c2cccc(OC)c2)C[C@H]1C", "activity change, negative = inhibition": "-9.21% [at 38 µM]"}
{"compound": "CCCCC1(CN2CCCC2=O)C(=O)NC(=O)NC1=O", "activity change, negative = inhibition": "7.49%"}
{"compound": "CC(=C1C(=O)c2ccccc2C1=O)N1CCN(CCN=Cc2c(O)n(C)c(=O)n(C)c2=O)CC1", "activity change, negative = inhibition": "-15.2%"}
{"compound": "CCCN1CCc2cccc3c2[C@@H]1Cc1ccc(O)c(O)c1-3", "activity change, negative = inhibition": "6.42% [at 38 µM]"}
{"compound": "C[C@H]1CCCC(=O)CCCCCc2cc(O)cc(O)c2C(=O)O1", "activity change, negative = inhibition": "-29.6%"}
{"compound": "COC(=O)C(c1ccccc1)N1CCCCCC1", "note": "(stereo not drawn)", "activity change, negative = inhibition": "17.9%"}
{"compound": "NC(N)=Nc1ccc2[nH]c3c(c2c1)C[C@]1(O)[C@@H]2Cc4ccc(O)c5c4[C@]1(CCN2CC1CC1)[C@H]3O5", "activity change, negative = inhibition": "-18.3% [at 38 µM]"}
{"compound": "NCC1(c2ccc3c(c2)OCCO3)CCCC1", "activity change, negative = inhibition": "3.9%"}
{"compound": "CN1CCc2nc3sc(C#N)c(N)c3c(-c3cccs3)c2C1", "activity change, negative = inhibition": "-0.879%"}
{"compound": "OC1(c2ccc(F)cc2)CCNC1", "note": "(stereo not drawn)", "activity change, negative = inhibition": "7.87%"}
{"compound": "CCOC(=O)[C@]1(C#N)[C@@H]2C=CC(C(C)=O)=CN2[C@@H](C(N)=O)[C@@H]1c1ccsc1", "activity change, negative = inhibition": "-0.365%"}
{"compound": "C[C@H](N[C@@H](C)CCc1ccccc1)[C@H](O)c1ccc(O)cc1", "activity change, negative = inhibition": "10.2% [at 38 µM]"}
{"compound": "O=c1[nH]c(=O)n(Cc2ccco2)c(O)c1C=NCCN1CCOCC1", "activity change, negative = inhibition": "12.8%"}
{"compound": "CCCC[N+]1(C)[C@@H]2CC(OC(=O)[C@@H](CO)c3ccccc3)C[C@H]1[C@H]1O[C@H]12", "note": "(stereo partly drawn)", "activity change, negative = inhibition": "5.93% [at 38 µM]"}
{"compound": "CC(C)(C)NC[C@H](O)c1ccccc1Cl", "activity change, negative = inhibition": "-8.82% [at 38 µM]"}
{"compound": "CCCN(CC#CCO)CCC", "activity change, negative = inhibition": "-3.1%"}
{"compound": "CCCCCCn1c(O)c(C=NCCCn2ccnc2)c(=O)[nH]c1=O", "activity change, negative = inhibition": "-8.92%"}
{"compound": "O=c1[nH]c(=O)n(Cc2ccco2)c(O)c1C=NCc1ccc2c(c1)OCO2", "activity change, negative = inhibition": "-17.4%"}
{"compound": "CCOc1ccc(-n2c(O)c(C=NCCN3CCNCC3)c(=O)[nH]c2=O)cc1", "activity change, negative = inhibition": "9.57%"}
{"compound": "O=c1[nH]c(=O)n(Cc2ccccc2)c(O)c1C=NCCN1CCOCC1", "activity change, negative = inhibition": "1.24%"}
{"compound": "COCCOC(=O)c1c(N)n(Cc2ccco2)c2nc3ccccc3nc12", "activity change, negative = inhibition": "-12.5%"}
{"compound": "C=CCN1CCc2cccc3c2[C@@H]1Cc1ccc(O)c(O)c1-3", "activity change, negative = inhibition": "-21.9% [at 38 µM]"}
{"target": "Cytochrome P450 1A2 (Homo sapiens) (UniProt P05177)", "sequence (P05177 whole entry, looked up)": "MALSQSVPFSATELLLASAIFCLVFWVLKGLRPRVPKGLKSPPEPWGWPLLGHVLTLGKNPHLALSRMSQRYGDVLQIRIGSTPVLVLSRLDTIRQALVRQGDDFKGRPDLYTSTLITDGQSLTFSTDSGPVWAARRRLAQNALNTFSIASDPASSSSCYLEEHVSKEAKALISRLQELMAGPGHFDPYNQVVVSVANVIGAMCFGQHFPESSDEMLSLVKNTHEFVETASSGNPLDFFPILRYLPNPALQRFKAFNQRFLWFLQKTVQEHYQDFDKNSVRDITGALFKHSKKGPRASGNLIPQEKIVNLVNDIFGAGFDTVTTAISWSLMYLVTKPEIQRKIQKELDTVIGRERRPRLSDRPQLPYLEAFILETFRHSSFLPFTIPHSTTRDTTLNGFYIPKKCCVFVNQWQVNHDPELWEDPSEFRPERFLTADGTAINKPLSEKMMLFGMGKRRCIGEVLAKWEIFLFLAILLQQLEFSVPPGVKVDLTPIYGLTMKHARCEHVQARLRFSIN", "experiment": "p450-cyp1a2 (AID 410; calls by dose curve; note: potency is the fitted concentration of half-maximal effect;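 for activity change, negative = inhibition: -100% = full effect of reference inhibitor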)", "settings": "recombinant CYP1A2, luciferin-ME demethylation, luminescence; series mostly up to 57 µM", "how_it_was_run": "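Inhibition was calculated relative to 57 uM furafylline (full inhibition). The reaction used human CYP1A2 at 20nM with Luciferin-ME at its Km, 100uM, driven by an NADPH-regenerating system for 60 min at room temperature.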"}
{"compound": "C[C@@]12CC[C@H]3[C@@H](CCC4=CC(=O)CC[C@]43C)[C@H]1CCC2=O", "Potency": "inactive"}
{"compound": "CCN1C[C@]2(C)CC[C@@H](O)[C@]34[C@@H]5CC6[C@@H](OC)C[C@@](O)([C@H]5[C@@H]6O)[C@@H](C[C@@H]23)[C@H]14", "Potency": "inactive"}
{"compound": "C=CCN1C[C@@H](C)N([C@H](c2ccc(C(=O)N(CC)CC)cc2)c2cccc(OC)c2)C[C@H]1C", "Potency": "inactive"}
{"compound": "CCCN1CCc2cccc3c2[C@@H]1Cc1ccc(O)c(O)c1-3", "Potency": "3.98 µM (active)"}
{"compound": "NC(N)=Nc1ccc2[nH]c3c(c2c1)C[C@]1(O)[C@@H]2Cc4ccc(O)c5c4[C@]1(CCN2CC1CC1)[C@H]3O5", "Potency": "inactive"}
{"compound": "C[C@H](N[C@@H](C)CCc1ccccc1)[C@H](O)c1ccc(O)cc1", "Potency": "7.94 µM (active)"}
{"compound": "CCCC[N+]1(C)[C@@H]2CC(OC(=O)[C@@H](CO)c3ccccc3)C[C@H]1[C@H]1O[C@H]12", "note": "(stereo partly drawn)", "Potency": "inactive"}
{"compound": "CC(C)(C)NC[C@H](O)c1ccccc1Cl", "Potency": "inactive"}
{"compound": "C=CCN1CCc2cccc3c2[C@@H]1Cc1ccc(O)c(O)c1-3", "Potency": "3.16 µM (active)"}
